Sm TGR inh = qHTS Assay for the Inhibitors of Schistosoma Mansoni Peroxiredoxins. Schistosoma mansoni thioredoxin glutathione reductase (TGR), Q962Y6. purified TGR, DTNB reduction, TNB absorbance 405 nm. Potency, µM (highest dose often 114 µM), for inactives: top-dose activity change, negative = inhibition, actives largely listed as inhibitors. hit rate 3% among 360,000; note: potency is the fitted concentration of half-maximal effect; % is set by controls: 0 for no effect and ±100 for the full control effect; nearly all actives have a fitted effect of over 60% in size
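First, TGR (20 nM dispensed) and NADPH were mixed with compound. Second, a 15 min room-temperature incubation followed. Third, further NADPH and then DTNB were added to start the reaction. Finally, TNB absorbance was monitored kinetically.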
CHX counter = Cycloheximide Counterscreen for Small Molecule Inhibitors of Shiga Toxin. cell reporter, cycloheximide protein synthesis inhibition counterscreen. max response, %. hit rate 12% among 300,000; in the data active = max response mostly above about 13%, no sharp cut-off; inactive = mostly below about 14%; note: read at 38.3 µM for the half of the compounds with a filed dose; 0% is about no effect
Pf growth 96h = Primary qHTS for delayed death inhibitors of the malarial parasite plastid, 96 hour incubation | P. falciparum luciferase reporter growth, 96 h | Potency, µM (series often up to 28.7 µM), for the others: at the top dose activity change, negative = inhibition, actives largely listed as inhibitors | hit rate 6.9% among 320,000 | AID 504834, 2011; note: potency is the fitted concentration of half-maximal effect; % is set by controls: 0 for no effect and ±100 for the full control effect
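Parasite growth measured via integrated firefly luciferase reporter in P. falciparum. Infected erythrocytes at 2% hematocrit, 0.05% parasitemia final were treated 96 hours at 37 C under 5% CO2, and luminescence was read.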
NS1 function inh = qHTS Assay for Inhibitors of Influenza NS1 Protein Function. AID 2326, 2010. Potency, µM (series often up to 46.1 µM), for the others: top-dose activity, positive = more growth. hit rate 0.4% among 270,000; calls by dose curve; note: potency is the fitted concentration of half-maximal effect; actives are rising curves; nearly all actives have a fitted effect of over 50% in size
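S. cerevisiae expressing influenza A NS1, grown in glucose, washed, then diluted 1:100 into pH 6.0 -URA galactose medium with 23 nl compound. Growth recovery read as OD600; NS1-free strain serves as control.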
Shiga toxin inh = A qHTS for Small Molecule Inhibitors of Shiga Toxin; Vero cells, Shiga toxin protein synthesis inhibition reporter; inhibition, % at 38.7 µM; hit rate 9.2% among 290,000; AID 2315, 2010; in the data active = inhibition mostly above about 28%, no sharp cut-off; inactive = mostly below about 43%; note: 0% is about no effect
Pf growth 48h = Primary qHTS for delayed death inhibitors of the malarial parasite plastid, 48 hour incubation. hit rate 5.9% among 310,000. Potency, µM (titrated, usually from 28.7 µM), without a hit: top-dose activity change, negative = inhibition, actives largely listed as inhibitors. AID 504832, 2011. P. falciparum luciferase growth in erythrocytes, 48 h; note: potency is the fitted concentration of half-maximal effect; % is set by controls: 0 for no effect and ±100 for the full control effect
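Compounds are pin-transferred into medium, infected erythrocytes (2% hematocrit, 0.1% parasitemia final) are added, and plates sit one parasite generation at 37 C in 5% CO2. Detection reagent is then added and luminescence measured.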
* hit, by the source's call; i = inactive; ? = inconclusive; / = no result given. Shown are actives, neighbours in structure and some others; about 21% of the full set was active somewhere. Unless noted, calls come from the whole dose curve; as a rule, active = well fitted curve in the direction sought with a large enough effect; inconclusive = small, poorly fitted or top-dose-only effect, or another doubt; inactive = no such curve, though single readings can be large; an effect the other way counts as inactive or inconclusive.

SMILES | Sm TGR inh | CHX counter | Pf growth 96h | NS1 function inh | Shiga toxin inh | Pf growth 48h
CCOc1ccc(C(C(=O)NCC2CCCO2)N(CCc2cccc(C)c2)C(=O)c2snc(C(N)=O)c2N)cc1 (configuration not stated) | -12.5% | -0.7 | -0.8% | 13.7% | 24.8 | 9.28µM*
COc1ccc(NC(=O)CSc2nncn2C)cc1 | 4.6% | 25.1* | 17.7% | 1.6% | 15.9 | 1.1%
Cn1cc(C(=O)c2ccc(Cl)cc2Cl)cc1C(=O)N/N=C(\N)COc1ccc(F)cc1 | 2.9% | 8.9 | / | -58.0% | -4.2 | ?
O=C(O)c1ccc(NC(=O)c2cc3ccccc3o2)cc1 | -4.0% | 21.3* | -23.2% | -25.8% | 46.8 | 46.1%
O=C(NC1CCC1)C1CCC(=O)N(Cc2ccccc2F)C1 (configuration not stated) | -0.2% | 32.1* | ? | -1.2% | 8.3 | ?
CN(C)S(=O)(=O)c1cccc(NC(=O)CC23CC4CC(CC(C4)C2)C3)c1 | 3.2% | 3.3 | ? | 14.3% | 16.0 | 14.7µM*
COc1ccc(Nc2oc(-c3ccc(COc4ccc(OC)cc4)o3)nc2C#N)cc1 | -4.4% | / | / | / | / | /
CC(=O)O[C@]12CC[N@+]3(C)CCCC[C@@H]3[C-]1Nc1ccccc12 | / | / | / | -5.6% | / | /
Cc1c(CCOC(=O)c2ccccc2)sc[n+]1Cc1ccccc1 | -24.0% | 1.0 | -6.9% | -5.7% | -3.5 | 5.22µM*
CCOC(=O)c1ccc2nc(NC(C)=O)sc2c1 | -5.6% | 47.9* | -1.0% | / | 56.4 | 263.2%
Cc1nc(NC(=O)c2cccs2)ccc1Br | -4.3% | 54.0* | 22.5% | -7.8% | 105.9* | 318.9%
O=C(/C=C/c1ccc([N+](=O)[O-])cc1)NCC1CCCO1 (configuration not stated) | 3.2% | 7.1 | 46.7% | 16.4% | 44.4 | 51.8%
O=S(=O)(c1cccs1)N1CN(C2CCCC2)c2nc3ccccc3nc21 | 0.0% | 8.9 | ? | -9.1% | 26.1 | ?
CCc1c(C)c(C#N)c2nc3ccccc3n2c1NCCN(C)C | ? | -1.7 | -11.4% | -56.0% | -11.4 | 9.28µM*
CCOC(=O)C1CCCN(C(=O)c2ccc(Cn3c(=S)[nH]c4cc(C(=O)OC)ccc4c3=O)cc2)C1 (configuration not stated) | -4.3% | 14.0 | 11.7µM* | / | 42.7 | ?
NC1=NCC(O)=C1c1nc2ccccc2[nH]1 | -5.1% | 1.3 | 10.0% | / | 14.5 | 26.5%
CC(=O)c1ccc(N2CCN(C(=O)c3ccc(C(=O)c4ccccc4)cc3)CC2)cc1 | -14.5% | / | 5.22µM* | / | / | -1.9%
Cc1cc(C(=O)N/N=C/C=C/c2ccccc2[N+](=O)[O-])c(C)o1 | -4.0% | 4.2 | -15.2% | / | 24.1 | 5.7%
COc1ccc(-n2c(C)c(C)c3c(NCCO)ncnc32)cc1 | ? | 33.2* | 16.3% | -0.5% | 58.9* | 22.4%
COc1cccc(C2=CC(c3ccccc3)n3ncnc3N2)c1 (configuration not stated) | 14.1µM* | -2.8 | ? | -5.9% | 13.9 | ?
COc1cc(/C=C2\CC(C(C)(C)C)C/C(=C\c3cc(OC)c(OC)c(OC)c3)C2=O)cc(OC)c1OC (configuration not stated) | 1.7% | 9.0 | ? | -0.5% | 33.7 | ?
Cc1nn(-c2ccc(Cl)cc2)c2sc(C(=O)N3CCN(c4ccccn4)CC3)cc12 | -1.1% | -1.9 | -1.8% | -10.6% | -6.3 | 24.3%
C=CCC1CCCC(=O)N2CCCC12 (configuration not stated) | / | -3.7 | / | / | i | /
COc1ccc(-n2c(SCC(=O)NCc3ccccc3)nc3c([nH]c4ccccc43)c2=O)cc1 | 9.6% | / | / | / | / | /
CCC(=O)Nc1nc2ccc3sc(C)nc3c2s1 | -0.8% | 50.0* | -6.0% | -6.8% | 96.0* | ?
CC(=O)c1cccc(N=Nc2c(C)[nH]c3ccccc23)c1 | -0.8% | 49.6* | ? | -10.0% | 93.3* | 18.4%

Screening results from PubChem BioAssay.
